Screens: PubChem, National Center for Advancing Translational Sciences (NCATS)
PGK inhibitor: blocks T. brucei phosphoglycerate kinase. P07378. PGK/GAPDH coupled, Kinase-Glo luminescence, 60 min. Potency, µM (doses to about 57.5 µM), most hits filed as inhibitors. actives 0.043% (n = 380,000). AID 602233; further: nearly all actives have a fitted effect of over 60% in size
Target sequence (P07378 whole entry, looked up): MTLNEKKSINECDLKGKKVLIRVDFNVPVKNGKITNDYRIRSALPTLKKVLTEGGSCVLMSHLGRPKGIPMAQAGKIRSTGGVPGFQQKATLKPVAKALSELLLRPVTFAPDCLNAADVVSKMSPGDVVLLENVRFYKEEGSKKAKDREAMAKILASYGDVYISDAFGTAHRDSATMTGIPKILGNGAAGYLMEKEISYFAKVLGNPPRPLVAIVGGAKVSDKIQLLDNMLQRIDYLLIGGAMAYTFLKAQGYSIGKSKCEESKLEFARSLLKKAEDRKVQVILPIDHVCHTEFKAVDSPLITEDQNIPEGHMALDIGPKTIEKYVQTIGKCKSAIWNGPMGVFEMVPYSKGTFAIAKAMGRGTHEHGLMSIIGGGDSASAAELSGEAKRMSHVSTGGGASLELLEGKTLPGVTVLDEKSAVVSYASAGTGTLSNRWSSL
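Luminescent ATP detection (Kinase-Glo Plus) follows a 60-minute room-temperature incubation, with wells lacking PGK as controls. Buffer: 100 mM TEA (pH 7.6), 5 mM MgCl2, 0.01% Tween-20. Coupling enzyme GAPDH (100 nM final) supplies unstable 1,3-BPG in-well.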
PI4K2A inh: blocks human PI4K2A kinase activity; Q9BTU6; purified PI4K2A, ADP-Glo luminescence, 1 h; stronger effect = lower value; activity change, negative = inhibition, % at 76.9 µM; actives 0.13% (n = 420,000); AID 1346378; in the data active means activity change below about -50%; inconclusive means mostly about -30% to -49%
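ADP-Glo luminescence measured ADP generated by PI4K2A enzyme (4 ug/mL before mixing) with 1.2 mM PI substrate (pre-mix) and 300 microM ATP (pre-mix). Tris pH7.5 buffer with MgCl2, Triton X-100; 1 h reaction at ambient temperature.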
GLS inh: glutaminase GLS (human) inhibition; GLS enzymatic activity, qHTS titration; Potency, µM (doses to about 45.5 µM), usual class: inhibitors; actives 0.21% (n = 410,000)
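hKGA in 45 mM KH2PO4 (pH 8.2), 0.02% Tween-20 with compound, then 1mM L-Glutamine (stock as added) plus glutamate oxidase/HRP/Amplex red coupling mix. Fluorescence read initially and after 30 min at RT; signal change reflects glutamate formation.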
CCT modulator: cytosolic chaperonin activity modulation; purified chaperonin ATPase assay, HTRF ADP detection, 30 min; activity change, % (no concentration beside the values), hits read low; actives 0.3% (n = 360,000); AID 651819; in the data active means activity change below about -30%
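ATPase activity: ADP formed was measured by HTRF Transcreener (665/615 nm ratio) after 30 min at 37 deg C with 10 uM ATP. Compounds screened at one 76 uM concentration against 40 or 20 nM TRiC in Tris pH 7.4/KCl/MgCl2/DTT buffer.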
PINK1 expr mod: modulators of PINK1 expression; AID 624263; Potency, µM (top dose mostly 76.6 µM), actives largely listed as activators; PINK1 immunofluorescence, high-content cytometry, 24 h; actives 0.2% (n = 410,000); active means well fitted activation curve with a large enough effect; inconclusive means small, poorly fitted or top-dose-only effect; cell line not stated here; further: nearly all actives have a fitted effect of over 65% in size
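Fluorescence from anti-PINK1 antibody, together with nuclear and cell stains, was scanned on a laser-scanning cytometer. Before staining, stable-line cells were incubated 24 hours with compounds at 5 concentrations; primary antibody 12 h at 10 degrees C.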
Large screens that a line does not name were inactive. The list is not random: actives were taken first. Their share in the collection is about 0.78%. Unless noted, the call rests on the fitted dose curve; in most records, active means well fitted curve in the direction sought with a large enough effect; inconclusive means small, poorly fitted or top-dose-only effect, or another doubt; inactive means no such curve, though single readings can be large; an effect the other way counts as inactive or inconclusive.

COCCNC(=O)CSc1nc2ccccc2c(=O)n1CCCC(=O)NCc1ccccc1	CCT modulator -75.0
COc1ccc(-c2cn3c(C)c(C(=O)Nc4cc(NC(C)=O)ccc4OC)sc3n2)cc1	PINK1 expr mod 10µM
Cc1cnc(C)c(-c2cccc3c2OC(CNC(=O)/C=C/c2ccc(F)c(F)c2)C3)n1 (centres undefined)	none (no result: PGK inhibitor, PI4K2A inh, GLS inh, CCT modulator)
CC(NC(=O)COC(=O)CNC(=O)c1ccccc1Cl)C1CC2CCC1C2 (centres undefined)	CCT modulator -40
COc1cccc(C2(CC(=O)N3CCCCC3CO)CC(=O)N(C)C2=O)c1 (centres undefined)	none (no result: PGK inhibitor, PI4K2A inh, GLS inh, CCT modulator)
Cc1ccc(-n2cc(C(=O)c3cc(Cl)ccc3O)cc(C#N)c2=O)cc1	PINK1 expr mod 17.8µM
CCCCC(=O)OCC(=O)[C@H]1[C@H](C)C[C@H]2[C@@H]3C[C@H](F)C4=CC(=O)C=C[C@]4(C)[C@@]3(F)[C@@H](O)C[C@@]21C	none (no result: PGK inhibitor, GLS inh, CCT modulator, PINK1 expr mod)
COCc1ccc(CN2CCOc3c(cc(-c4cc(C)c5cccc(OC)c5n4)cc3OC)C2)o1	none (no result: PGK inhibitor, PI4K2A inh, GLS inh, CCT modulator)
CC(C)(C)S(=O)(=O)/C(C#N)=N/Nc1ccc(Cl)cc1	PINK1 expr mod 28µM
COCc1c(C(=O)N2CCN(C3CCCC3)CC2)cnn1-c1nccc(-c2cccs2)n1	none (no result: PGK inhibitor, PI4K2A inh, GLS inh, CCT modulator)
CC(C)(C)c1ccc(N/N=C(\C#N)S(=O)(=O)C(C)(C)C)cc1	PINK1 expr mod 40µM
Cc1ccc2nc(SCC(=O)NCC3Cc4cccc(-c5nc(C)cnc5C)c4O3)[nH]c2c1 (centres undefined)	none (no result: PGK inhibitor, PI4K2A inh, GLS inh, CCT modulator)
O=C(CCc1ccccc1)Nc1ccc(Cl)cn1	CCT modulator -52.6
CC1(C)CC[C@]2(C(=O)n3ccnc3)CC[C@]3(C)[C@H](C(=O)C=C4[C@@]5(C)C=C(C#N)C(=O)C(C)(C)[C@@H]5CC[C@]43C)[C@@H]2C1	GLS inh 10µM
C[n+]1c(/C=C/c2ccc3c(c2)OCO3)ccc2ccccc21	none
COc1ccc(-c2[nH]nc3nc(N4CCN(C(=O)c5ccoc5)CC4)cc(C(F)(F)F)c23)cc1	CCT modulator -39.9
COc1ccc(C)cc1NC(=O)N1CCN(c2nnc(C)c3c(C)n(-c4ccccc4)nc23)CC1	PINK1 expr mod 28µM (no result: PGK inhibitor, CCT modulator)
CCCc1cc(=O)oc2cc(C)cc(OCC(=O)NC(Cc3ccc(Cl)cc3)C(=O)O)c12 (centres undefined)	none
CN(C)CCNC(=S)Nc1cccc(Cl)c1	PI4K2A inh -51.2
Cn1nnc(-c2ccc(OCc3ccccc3F)cc2)n1	PI4K2A inh -56.3
CC(C)(C)CC(=O)OCC(=O)[C@@]12OC(C)(C)O[C@@H]1C[C@H]1[C@@H]3CCC4=CC(=O)C=C[C@]4(C)[C@@]3(F)[C@@H](O)C[C@]12C	none (no result: PGK inhibitor, PI4K2A inh, CCT modulator, PINK1 expr mod)
Cc1cc(/C=C(/C#N)c2nc3ccccc3[nH]2)c(C)n1-c1cc(C(=O)O)cc(C(=O)O)c1	PGK inhibitor inconclusive, GLS inh 17.8µM
O=c1c2ccccc2oc2cc(-c3ccc4cc[nH]c4c3)ccc12	CCT modulator -43.8
CCOC(=O)c1c(-c2ccccc2)nc2ccccn12	none
CC(O)(c1cccc(F)c1)c1nc(-c2ccncc2)cs1 (centres undefined)	CCT modulator -31 (no result: PGK inhibitor)
COc1ccc2nc(NCc3ccccc3)[nH]c2c1	PINK1 expr mod 16µM
O=C(/C=C/c1ccco1)N1CCc2ccccc21	PGK inhibitor inconclusive, PI4K2A inh -53
CC(C)c1ccc(S(=O)(=O)/N=C2/C=C(Sc3ncn[nH]3)C(=O)c3ccccc32)cc1	PI4K2A inh -55
Cc1cc(=O)[nH]c(SCC(=O)Nc2ccc(Br)cc2)c1C#N	PINK1 expr mod 16µM
COc1ccc(-c2ccc3c(c2)C2CC3CCN2)cc1 (centres undefined)	GLS inh 15.8µM
O=S1(=O)CC(N2CC=CC2)CN1C1CCCCC1 (centres undefined)	GLS inh 11µM (no result: PGK inhibitor)
CCC(COC)NC(=O)c1cnn(-c2ncc3c(n2)-c2ccccc2CCC3)c1C (centres undefined)	none (no result: PGK inhibitor, PI4K2A inh, GLS inh, CCT modulator)
CNC(=O)c1sc2nc(-c3ccc(OC)cc3)cn2c1C	none
N#CC1=C(N)n2c(s/c(=C\c3ccco3)c2=O)=C(C#N)C1c1ccco1 (centres undefined)	PGK inhibitor inconclusive, GLS inh 11.2µM
CCCCc1cc(=O)oc2cc(C)cc(OCC(=O)NC(Cc3ccc(Cl)cc3)C(=O)O)c12 (centres undefined)	CCT modulator -60.3
O=C(NCCN1CCOCC1)c1cnn(-c2nccc(-c3ccccc3F)n2)c1C1CC1	none (no result: PGK inhibitor, PI4K2A inh, GLS inh, CCT modulator)
COc1ccc(-c2cc3nc(C)cc(N4CCN(C(=O)c5ccoc5)CC4)n3n2)cc1	PINK1 expr mod inconclusive
Cc1ccc(S(=O)(=O)/N=C2/C=C(Sc3ncn[nH]3)C(=O)c3ccccc32)cc1	PGK inhibitor inconclusive, PI4K2A inh -70
O=C(NCC(c1ccco1)N1CCCC1)c1cc(S(=O)(=O)N2CCCCC2)ccc1Cl (centres undefined)	CCT modulator -40
COc1cc(CN2CCC3(CCC(CNC(=O)c4ccccc4)O3)CC2)cc(OC)c1 (centres undefined)	none (no result: PGK inhibitor, PI4K2A inh, GLS inh, CCT modulator)
Cc1ccc2nc(NCc3ccccc3)[nH]c2c1	none
COc1ccc(-n2cc(C(=O)c3cc(Cl)ccc3O)cc(C#N)c2=O)cc1	PINK1 expr mod inconclusive
CC1=NOC2(C1)N(C)c1ccccc1C2(C)C (centres undefined)	PINK1 expr mod inconclusive
O=C(CN1c2ccccc2Sc2ccccc21)NNC(=S)Nc1ccc(Cl)cc1Cl	PINK1 expr mod inconclusive
COc1cc(=O)n2c(c1C(=O)N(C)Cc1cscn1)CCN(Cc1c(C)[nH]c3ccccc13)CC2	none (no result: PGK inhibitor, PI4K2A inh, GLS inh, CCT modulator)
Oc1ccc(Nc2nc(-c3cccnc3)cs2)cc1	GLS inh 5µM
CN(C)c1cccc(C(=O)NCc2ccc3c(c2)OCO3)c1	CCT modulator -39.5
NC(=O)NC1N=C([O][Al])NC1=O (centres undefined)	none (no result: PGK inhibitor, GLS inh, CCT modulator, PINK1 expr mod)
CN1C=C/C(=C\c2cc[n+](C)c3ccccc23)c2ccccc21	PINK1 expr mod 5µM
O=C(COC(=O)Cc1ccccc1F)Nc1ccc(Cl)cn1	CCT modulator -32.8
CCOc1cc(/C=N/NC(=O)N/N=C/c2ccc(O)c(OCC)c2)ccc1O	GLS inh 8.91µM
Oc1[nH]c2ccccc2c1N=Nc1c(F)c(F)c(Cl)c(F)c1F	PINK1 expr mod inconclusive (no result: PGK inhibitor)
COc1ccc(/C=C/c2cc[n+](C)c3ccccc23)cc1OC	none (no result: PGK inhibitor, PI4K2A inh, GLS inh, CCT modulator)
Cc1cccc(CC(=O)N2CCC(n3nccc3NC(=O)C3CC3)CC2)c1	CCT modulator -56
CC1CCCCC1NC(=S)NC(=O)c1sc2ccccc2c1Cl (centres undefined)	CCT modulator -47
Cc1ncc2c(c1CNC(=O)c1cncs1)CCN(C(=O)c1ccc(-c3ccccc3)cc1)C2	none (no result: PGK inhibitor, PI4K2A inh, GLS inh, CCT modulator)
O=C(Cc1c[nH]c2ccccc12)NCc1ccc2c(c1)OCO2	CCT modulator -37.7
CN(Cc1ccc(C(C)(C)C)cc1)c1cccc2ccccc12	none (no result: PGK inhibitor, PI4K2A inh, CCT modulator, PINK1 expr mod)
Cc1ccc(NC(=O)CN(C)C(=O)C(C)OC(=O)CNC(=O)c2ccc(Cl)c([N+](=O)[O-])c2)cc1 (centres undefined)	CCT modulator -77
Cc1cc(C([O-])=C(C(=S)Nc2ccc(F)cc2)[n+]2ccccc2)c(C)n1-c1ccc(F)cc1	none
O=C(N/N=C/c1ccc(O)c(O)c1)NC12CC3CC(CC(C3)C1)C2	none
